# Source: PubChem BioAssay (National Center for Advancing Translational Sciences (NCATS))
# SMN2 splice up: SMN2 splice variant enhancement | HEK293 SMN2-luciferase splicing reporter, luminescence, 30-36 h | Potency, µM (doses to about 46.1 µM), for the others: top-dose activity change, positive = activation, actives largely listed as activators | 210,000 tested, 2.8% active | AID 1458; note: % of control where 0% means no effect; nearly all actives have a fitted effect of over 55% in size
#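 HEK293 cells carry an SMN2 […]–luciferase reporter in which exon 7 inclusion puts luciferase in frame. Cells were plated 10-12 h before compound addition, then incubated 30-36 h at 37C. ONE-Glo luminescence was read; sodium butyrate at 4.5 mM final served as control.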
# FLuc modulator: inhibits or activates purified firefly luciferase, miR-21 counter-screen. P08659. purified FLuc, Km substrates, luminescence inhibition. Potency, µM (doses to about 57.5 µM), inactives show at the highest dose activity change, negative = inhibition, usual class: inhibitors. 360,000 tested, 6.9% active. AID 588342;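 note: plate controls were vehicle for no effect and reference inhibitor for full effect; nearly all actives have a fitted effect of over 55% in size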
# Target sequence (P08659 whole entry, looked up): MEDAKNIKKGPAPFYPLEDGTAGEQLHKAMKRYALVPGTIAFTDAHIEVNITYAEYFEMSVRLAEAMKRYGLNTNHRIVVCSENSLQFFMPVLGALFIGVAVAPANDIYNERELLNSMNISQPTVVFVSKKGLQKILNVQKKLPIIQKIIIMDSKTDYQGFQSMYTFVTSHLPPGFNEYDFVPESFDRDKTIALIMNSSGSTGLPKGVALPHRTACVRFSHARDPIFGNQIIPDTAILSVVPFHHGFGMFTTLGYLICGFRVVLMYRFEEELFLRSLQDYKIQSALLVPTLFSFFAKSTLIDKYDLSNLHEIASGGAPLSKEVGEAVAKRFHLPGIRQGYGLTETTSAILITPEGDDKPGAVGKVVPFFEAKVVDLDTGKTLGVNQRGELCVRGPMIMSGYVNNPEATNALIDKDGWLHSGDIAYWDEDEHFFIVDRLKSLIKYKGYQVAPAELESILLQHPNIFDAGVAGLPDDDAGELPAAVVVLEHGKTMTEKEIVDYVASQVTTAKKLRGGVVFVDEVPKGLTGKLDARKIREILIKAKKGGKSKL
#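 Purified P. pyralis luciferase (10nM final) with 10uM D-luciferin and 10uM ATP (Km levels) in 50mM Tris acetate pH 7.5, 10mM Mg acetate, 0.01% Tween-20, 0.05% BSA; qHTS 6-point titration, ~60 µM downward; luminescence read.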
# ELG1 genotox: genotoxicity induction in ELG1-luciferase HEK293T cells | HEK293T ELG1-luciferase reporter, luminescence, 16 h | AID 504466 | 330,000 tested, 1.3% active | Potency, µM (top dose mostly 46 µM), for inactives: top-dose activity change, positive = activation, actives largely listed as activators; note: % of control where 0% means no effect; nearly all actives have a fitted effect of over 60% in size
#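 Quantitative HTS format in 1536-well plates. HEK293T ELG1-luciferase reporter cells receive test compound and are incubated 16 hr at 37 °C, 5% CO2; ONE-Glo added, 30 min room temperature, then luminescence read.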
# Rab9 promoter act: activates the Rab9 promoter; Potency, µM (series often up to 9.22 µM), for the others: at the highest dose activation, negative = inhibition, actives largely listed as activators; 320,000 tested, 2.8% active; AID 485297; Huh7 Rab9 promoter-luciferase reporter, luminescence, 24 h; note: % of control where 0% means no effect; nearly all actives have a fitted effect of over 60% in size
#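 Promoter activation is measured as luciferase luminescence in Huh7 cells stably transfected with a Rab9 promoter–luciferase construct, following 24 h compound exposure at 37 °C and 10 min reagent incubation at ambient temperature.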
# KinaseGlo FLuc: Kinase-Glo luciferase inhibition (counter-screen); 200,000 tested, 0.28% active; AID 1379; Kinase-Glo luciferase, ATP luminescence, 8 min; Q27757; Potency, µM (top dose mostly 38.3 µM), without a hit: at the top dose activity change, negative = inhibition, most hits filed as inhibitors; note: % is set by controls: 0 for no effect and ±100 for the full control effect; nearly all actives have a fitted effect of over 60% in size
#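 Substrate mix (final 50 mM imidazole pH 7.2, 50 mM KCl, 7 mM MgCl2, 10 uM ATP, 0.01% Tween 20, 0.05% BSA) plus pin-tool compound, then Kinase-Glo detection mix; 8 min ambient, luminescence read.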
# NPC1 promoter act: NPC1 promoter activation; 320,000 tested, 2.4% active; Potency, µM (series often up to 9.22 µM), without a hit: at the top dose activation, usual class: activators; Huh7 NPC1 promoter luciferase reporter, 24 h; AID 485313; note: % of control where 0% means no effect; nearly all actives have a fitted effect of over 60% in size
#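 NPC1 promoter–luciferase Huh7 cells; 24 h compound; luminescence.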
# Starred values were filed as active, the others as inactive; ? = inconclusive; . = not tested or not shown; [ ] = dose if it differs, or a comment. Compounds with a hit are over-represented: about 7.5% of the library has one in this group of screens. Calls come from the whole dose curve; as a rule, active = well fitted curve in the direction sought with a large enough effect; inconclusive = small, poorly fitted or top-dose-only effect, or another doubt; inactive = no such curve, though single readings can be large; an effect the other way counts as inactive or inconclusive. Potency is the fitted concentration of half-maximal effect.
SMILES,SMN2 splice up,FLuc modulator,ELG1 genotox,Rab9 promoter act,KinaseGlo FLuc,NPC1 promoter act
COCCN(C(=S)Nc1ccc(C)cc1)C(C)c1ccco1 (centres undefined),.,13.5µM*,1.3%,-0.8%,.,-0.1%
O=C(Nc1ccccc1C(=O)O)c1ccc2c(c1)C(=O)N(c1cccc([N+](=O)[O-])c1)C2=O,.,26.9µM*,0.0%,-6.8%,.,0.9%
CCOC(=O)c1c(NC(=O)COc2ccc(Cl)cc2Cl)sc2c1CCCCC2,14.2%,-1.3%,.,.,.,.
O=S(=O)(c1ccccc1)N1CCN(c2nc3ccccc3s2)CC1,-4.1%,5.1%,?,?,2.5%,21.4%
Cc1ccc(C)c(N2CCN(C(=O)c3cc4c(=O)n(Cc5ccccc5)ccc4nc3C)CC2)c1,.,-6.9%,.,.,.,.
CCOc1ccccc1C(=O)NCc1ccc2c(c1)CCN2C(C)=O,.,1.2%,.,.,.,.
CCN(CC)c1ccc(C2Nc3cccc4cccc(c34)N2)c(O)c1,0.2%,16.9µM*,9.7%,?,3.2%,?
O=c1nc(N/N=C/c2c[nH]c3ccccc23)cn[nH]1,.,12µM*,10.3µM*,2µM*,.,2.51µM*
CCc1ccc(NC(=O)c2cc(-c3ccc4c(c3)OCO4)on2)cc1,.,-3.5%,3.2%,-4.0%,.,-4.8%
C(=C\c1nc(-c2cccnc2)no1)/c1ccccc1,.,4.78µM*,9.3%,?,-1.9%,27.5%
CCSc1nnc(NC(=O)[C@H](C)NC(=O)c2ccccc2Cl)s1,1.8%,-11.6%,-1.8%,-1.3%,0.1%,0.0%
CC1C(=O)NN=C1C(=O)N/N=C\C(Br)=C\c1ccccc1 (centres undefined),22.4µM*,1.51µM*,?,2.24µM*,-25.2%,2.51µM*
Cc1cccc(OCC(=O)NNC(=O)c2ccc3nc[nH]c3c2)c1,.,-2.0%,2.3%,-6.5%,.,-4.5%
O=C(O)c1cccc(N/N=C(\N=Nc2ccccc2)c2ccccc2)c1,.,16.9µM*,?,?,.,?
COc1cc(C(=O)N2CCN(C(=O)COc3ccc4ccccc4c3)CC2)cc(OC)c1OC,-8.2%,10.7µM*,2.2%,0.7%,-1.3%,8.5%
Cc1cc(N2CCN(C)CC2)nc2ccc(NC(=O)Nc3ccccc3Cl)cc12,.,1.69µM*,.,.,.,.
COc1ccccc1/C=C/C(=O)Nc1ccc2c(c1)OCCO2,2.82µM*,0.849µM*,?,0.708µM*,-4.6%,?
Cc1cc(C)c(C)c(OC(=O)c2sc(Cl)nc2C)c1,17.0%,-1.8%,2.8%,-16.0%,0.4%,-9.4%
CCC(=O)N1CCc2cc(S(=O)(=O)CCC(=O)Nc3cc(Cl)ccc3OC)ccc21,-9.5%,-14.7%,.,.,.,.
O=C(Nc1ccc(N=Nc2ccccc2)cc1)c1cccc(Cl)c1,17.4%,-0.6%,10.2%,-0.4%,-0.9%,5.3%
CCCN1CCN(CCCNC(=O)c2ccc3c(c2)sc2nc(-c4ccc(OC)cc4)cn23)CC1,.,-4.5%,.,.,.,.
CC(C)CC(=O)Nc1nc2c(s1)CC(C(C)(C)C)CC2 (centres undefined),.,1.6%,.,.,.,.
O=C(N/N=C/c1cccnc1)c1ccco1,.,-15.0%,1.2%,7.7%,.,10.5%
Cc1nc(-c2ccc(NC(=O)c3ccccc3C)cc2)cs1,.,3.38µM*,13.0%,1.58µM*,-15.4%,1.41µM*
Cc1nc(CSc2ccc(Cl)cc2)cc(NCc2ccccc2)n1,5.7%,-29.6%,-0.3%,9.7%,-3.1%,0.5%
COc1ccc(C(=O)/C=C(\C)Nc2ccc3c(c2)OCO3)cc1,?,4.78µM*,?,2.24µM*,-7.7%,3.16µM*
Cc1cc(NS(=O)(=O)c2ccc(NC(=O)COc3c(C)cc(Br)cc3C)cc2)no1,14.7%,-1.2%,-24.8%,-2.3%,.,-3.1%
Cn1ccc(NC(=O)c2ccc([N+](=O)[O-])cc2)n1,.,3.2%,0.4%,0.5%,.,2.7%
Cn1cc(S(=O)(=O)Nc2ccc3c(c2)OCCO3)cn1,.,?,?,11.6%,.,-4.4%
C/C(=N\N=c1/sc2ccccc2n1C)c1ccccn1,?,16.9µM*,?,?,-1.4%,?
